# Laboratory results published in PubChem BioAssay (NCATS).
# Records with an inconclusive call do not appear. Active and inactive are the calls of the source. Calls come from the whole dose curve; as a rule, active = well fitted cell-killing curve with a large enough effect; inconclusive = small, poorly fitted or top-dose-only effect, or effect the other way; inactive = flat fitted curve, though single readings scatter.
# Assay: qHTS assay for cell viability of the p53RE-bla HCT-116 cell line (AID 743292); note: nearly all actives have a fitted effect of over 55% in size
# Details: p53RE-bla HCT-116 viability, ATP luminescence, 16 h; series mostly up to 95 µM; activity change, negative = cytotoxicity: at the top concentration
# In short: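 After plating at 4,000 cells per well and a 5 h rest at 37 C, HCT-116 cells carrying p53RE-bla received test chemicals in DMSO. Sixteen hours later at 37 C, CellTiter-Glo was added and luminescence recorded following 30 min at room temperature.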
# % is set by controls: 0 for no effect and ±100 for the full control effect.
SMILES,"activity change, negative = cytotoxicity",Potency
O=S(=O)(c1ccc(O)cc1)c1ccc(O)cc1,-13.7% (inactive),–
COc1ccc(O)c(C(C)(C)C)c1,-1.26% (inactive),–
O=[N+]([O-])c1ccc(Oc2ccc(C(F)(F)F)cc2[N+](=O)[O-])cc1,-14.7% (inactive),–
Cc1ccccc1C(=O)Nc1cccc(OC(C)C)c1,2.81% (inactive),–
CN(C)P(=O)(N(C)C)N(C)C,1.72% (inactive),–
CCOc1ccc(C(C)(C)COCc2cccc(Oc3ccccc3)c2)cc1,-5.74% (inactive),–
O=c1[nH]c2ccccc2c(=O)o1,-6.18% (inactive),–
COc1ccc(C(O)(c2cncnc2)C2CC2)cc1 (configuration not stated),-14.6% (inactive),–
CN(C)c1nc(=O)n(C2CCCCC2)c(=O)n1C,1.77% (inactive),–
C=CC1(C)OC(=O)N(c2cc(Cl)cc(Cl)c2)C1=O (configuration not stated),7.58% (inactive),–
COC(=O)c1ccccc1CS(=O)(=O)NC(=O)Nc1nc(OC)cc(OC)n1,7.09% (inactive),–
CCC[CH2][Sn]([CH2]CCC)([O]C(C)=O)[O]C(C)=O,-10.7% (inactive),–
O=P(O)(O)CCCl,–,inactive
CCCCN(CC)C(=O)SCCC,-0.213% (inactive),–
NS(=O)(=O)C(F)(F)C(F)(F)C(F)(F)C(F)(F)C(F)(F)C(F)(F)C(F)(F)C(F)(F)F,-21% (inactive),–
CCOP(=O)(NC(C)C)Oc1ccc(S(C)=O)c(C)c1 (configuration not stated),4.84% (inactive),–
COP(=S)(OC)Oc1nc(Cl)c(Cl)cc1Cl,-10.8% (inactive),–
COC(=O)c1ccccc1S(=O)(=O)NC(=O)N(C)c1nc(C)nc(OC)n1,6.25% (inactive),–
Clc1ccc(C(Cl)(Cl)Cl)cc1,1.39% (inactive),–
CCOC1Oc2ccc(OS(C)(=O)=O)cc2C1(C)C (configuration not stated),-5.57% (inactive),–
COCc1cnc(C2=NC(C)(C(C)C)C(=O)N2)c(C(=O)O)c1 (configuration not stated),-2.56% (inactive),–
CCNc1nc(NC(C)(C)C)nc(SC)n1,-14.7% (inactive),–
